According to PubChem BioAssay (NCI):
The panel holds about 79,000 compounds, 15% with a hit somewhere; the sample as a whole holds those more often. The source made the active and inactive calls. Rule as the data show it: active = growth inhibition above about 70%; inactive = the rest.

What was measured:
[1] = NCI Yeast Anticancer Drug Screen. Data for the rad50 strain (AID 155);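 also: 0% = growth of vehicle-only cultures of the same strain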; conditions: S. cerevisiae rad50 strain growth inhibition, hits give high values
Method in brief: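 Relative growth inhibition (compound vs vehicle) was measured in yeast with a defined repair-gene alteration.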

[2] = NCI Yeast Anticancer Drug Screen. Data for the mec2-1 strain (AID 157); conditions: S. cerevisiae mec2-1 strain, hits give high values
Method in brief: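 Each compound was tested on mec2-1 yeast, a strain altered in DNA damage repair or cell cycle control. Growth inhibition is reported relative to vehicle.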

[3] = NCI Yeast Anticancer Drug Screen. Data for the sgs1 mgt1 strain (AID 161);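 also: 0% = growth of cultures given vehicle only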; conditions: S. cerevisiae sgs1 mgt1 strain, hits give high values
Method in brief: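 Inhibition of yeast growth, normalised to vehicle-treated controls, is reported for a strain bearing genetic alterations in DNA damage repair.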

[4] = NCI Yeast Anticancer Drug Screen. Data for the cln2 rad14 strain (AID 165);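 also: 0% = growth equal to vehicle treated cultures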; conditions: S. cerevisiae cln2 rad14 strain, hits give high values
Method in brief: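 Test compounds were added to cln2 rad14 yeast cultures; inhibition of growth was then determined by comparison with vehicle treatment.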

[5] = NCI Yeast Anticancer Drug Screen. Data for the bub3 strain (AID 167); conditions: S. cerevisiae bub3 mutant strain, hits give high values
Method in brief: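 Screening used yeast with an engineered genetic alteration affecting cell cycle control. Compound-exposed cultures were compared with vehicle cultures, and reduced growth was taken as inhibition.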

[6] = NCI Yeast Anticancer Drug Screen. Data for the mlh1 rad18 strain (AID 175); conditions: S. cerevisiae mlh1 rad18 strain growth inhibition, hits give high values
Method in brief: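 Inhibition values reflect reduced growth of mutant yeast versus vehicle-treated controls following compound exposure; the mutations affect DNA damage repair.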

[7] = at 5.0 µM (retest, dose inferred, filed as 0.5)
[8] = at 50.0 µM (retest, dose inferred, filed as 5.0)

Measured: growth inhibition

O=S(=O)(c1cc(Cl)c(Cl)cc1Cl)N(CCCCCN(S(=O)(=O)c1cc(Cl)c(Cl)cc1Cl)S(=O)(=O)c1cc(Cl)c(Cl)cc1Cl)S(=O)(=O)c1cc(Cl)c(Cl)cc1Cl
inactive: [1]; [7] -9% | [1]; [8] -3% | [2]; [7] -11% | [2]; [8] -13% | [3]; [7] -14% | [3]; [8] -23% | [4]; [7] -10% | [4]; [8] -8% | [5]; [7] 19% | [5]; [8] 4% | [6]; [7] -29% | [6]; [8] -17%
active: [1]; at 50.0 µM 98.6% | [2]; at 50.0 µM 98.2% | [3]; at 50.0 µM 97.1% | [4]; at 50.0 µM 96% | [5]; at 50.0 µM 98.9% | [6]; at 50.0 µM 97.8%

O=C1C=CC(=O)N1c1ccc(Cl)cc1
active: [1]; [7] 79% | [1]; [8] 97% | [1]; at 50.0 µM 91.6% | [2]; [7] 79% | [2]; [8] 99% | [2]; at 50.0 µM 93.1% | [3]; [7] 95% | [3]; [8] 100% | [3]; at 50.0 µM 92.8% | [4]; [8] 101% | [4]; at 50.0 µM 84.8% | [5]; [7] 101% | [5]; [8] 100% | [5]; at 50.0 µM 92.1% | [6]; [7] 80% | [6]; [8] 99% | [6]; at 50.0 µM 92%
inactive: [4]; [7] 54%

Cc1ccc(S(=O)(=O)OCC(/C=N/NC(N)=O)OCOC(C)/C=N/NC(N)=O)cc1 (stereo not given)
active: [2]; at 50.0 µM 99.2%
inactive: [1]; [7] -2% | [1]; [8] -7% | [1]; at 50.0 µM 14.8% | [2]; [7] 0% | [2]; [8] -5% | [3]; [7] -4% | [3]; [8] -8% | [3]; at 50.0 µM 1.95% | [4]; [7] 1% | [4]; [8] -8% | [4]; at 50.0 µM 46.8% | [5]; [7] 1% | [5]; [8] -2% | [5]; at 50.0 µM -1.4% | [6]; [7] 1% | [6]; [8] -3% | [6]; at 50.0 µM 19.1%

CCOC(=O)N1CCN(C=S)CC1
inactive: [1]; [7] -8% | [1]; [8] 6% | [1]; at 50.0 µM 31.1% | [2]; [7] 0% | [2]; [8] -7% | [2]; at 50.0 µM -23.3% | [3]; [7] -5% | [3]; [8] -17% | [3]; at 50.0 µM 57.7% | [4]; [7] 17% | [4]; [8] 31% | [4]; at 50.0 µM 15.8% | [5]; [7] 8% | [5]; [8] 31% | [5]; at 50.0 µM 24% | [6]; [7] -5% | [6]; [8] -1% | [6]; at 50.0 µM 38.2%

C=CCOc1ccc(C2(c3ccc(OCC=C)cc3)C(=O)Nc3ccccc32)cc1
active: [1]; [8] 90% | [1]; at 50.0 µM 84.1% | [2]; [8] 92% | [2]; at 50.0 µM 86.8% | [3]; [8] 90% | [3]; at 50.0 µM 89.2% | [4]; [8] 91% | [4]; at 50.0 µM 86.5% | [5]; [8] 93% | [5]; at 50.0 µM 87.9% | [6]; [8] 88% | [6]; at 50.0 µM 86.6%
inactive: [1]; [7] 1% | [2]; [7] -8% | [3]; [7] 8% | [4]; [7] 24% | [5]; [7] 6% | [6]; [7] 5%

CC12CCC(O)CC1CCC1C2CCC2(C)C(NC(=O)N(CCCl)N=O)CCC12 (stereo not given)
inactive: [1]; [7] 6% | [2]; [7] 2% | [3]; [7] -205% | [4]; [7] -1% | [4]; [8] 35% | [4]; at 50.0 µM 65.8% | [5]; [7] -7% | [5]; [8] 63% | [5]; at 50.0 µM 56.8% | [6]; [7] 46%
active: [1]; [8] 74% | [1]; at 50.0 µM 91.3% | [2]; [8] 78% | [2]; at 50.0 µM 80.5% | [3]; [8] 84% | [3]; at 50.0 µM 92.9% | [6]; [8] 94% | [6]; at 50.0 µM 94.5%

O=C(C1=NNC(c2ccccc2)C1C(=O)c1ccccc1)c1ccccc1 (stereo not given)
inactive: [1]; [7] -1% | [2]; [7] -7% | [2]; [8] 65% | [2]; at 50.0 µM 30.6% | [3]; [7] 2% | [4]; [7] 2% | [4]; [8] 67% | [4]; at 50.0 µM 67% | [5]; [7] -10% | [6]; [7] 4%
active: [1]; [8] 82% | [1]; at 50.0 µM 74.8% | [3]; [8] 84% | [3]; at 50.0 µM 79% | [5]; [8] 86% | [5]; at 50.0 µM 75% | [6]; [8] 86% | [6]; at 50.0 µM 81.2%

CN(C)CCOC(=O)C1(CCC2CCCCC2)CCCCC1
inactive: [1]; [7] 0% | [2]; [7] -1% | [2]; [8] 17% | [2]; at 50.0 µM 30.9% | [3]; [7] -2% | [3]; [8] 57% | [3]; at 50.0 µM 60.5% | [4]; [7] -3% | [4]; [8] 37% | [4]; at 50.0 µM 18.7% | [5]; [7] 1% | [5]; [8] 32% | [6]; [7] -2%
active: [1]; [8] 80% | [1]; at 50.0 µM 96.9% | [5]; at 50.0 µM 85% | [6]; [8] 77% | [6]; at 50.0 µM 93.3%

O=[N+]([O-])c1ccc(N/N=C/CCCCCCCCCCBr)c([N+](=O)[O-])c1
inactive: [1]; [7] -4% | [1]; [8] -3% | [1]; at 50.0 µM 24.8% | [2]; [7] -2% | [2]; [8] 1% | [2]; at 50.0 µM 10.4% | [3]; [7] -5% | [3]; [8] 0% | [3]; at 50.0 µM 2.4% | [4]; [7] -4% | [4]; [8] -6% | [4]; at 50.0 µM 9.15% | [5]; [7] -5% | [5]; [8] 1% | [5]; at 50.0 µM 50.3% | [6]; [7] -1% | [6]; [8] -2% | [6]; at 50.0 µM 21.4%

C[N+](C)(C)CCCCCCCCCCC(=O)N/N=C/c1ccc([N+](=O)[O-])o1
inactive: [1]; [7] 6% | [1]; [8] 8% | [1]; at 50.0 µM 9.85% | [2]; [7] 2% | [2]; [8] 7% | [2]; at 50.0 µM 4.35% | [3]; [7] 6% | [3]; [8] 18% | [3]; at 50.0 µM 48.9% | [4]; [7] 2% | [4]; [8] 2% | [4]; at 50.0 µM 32.3% | [5]; [7] 0% | [5]; [8] -3% | [5]; at 50.0 µM -3.85% | [6]; [7] 9% | [6]; [8] 15% | [6]; at 50.0 µM 64.6%
